This is an account of results in PMC7862700, “An all-to-all approach to the identification of sequence-specific readers for epigenetic DNA modifications on cytosine”.

Experiment in all cases: DAPPL (digital affinity profiling via proximity ligation, sequencing); 10 mM Tris-HCl pH 7.5, 50 mM NaCl, 1 mM DTT, 4% glycerol, room temperature, 30 min; GST-TFs on glutathione beads, 16-mer random dsDNA library, 0.1% formaldehyde crosslink after washing; high values mean tight binding
Test [1] addresses T1, FEV (Homo sapiens, UniProt Q99581 1-238).
T1 sequence: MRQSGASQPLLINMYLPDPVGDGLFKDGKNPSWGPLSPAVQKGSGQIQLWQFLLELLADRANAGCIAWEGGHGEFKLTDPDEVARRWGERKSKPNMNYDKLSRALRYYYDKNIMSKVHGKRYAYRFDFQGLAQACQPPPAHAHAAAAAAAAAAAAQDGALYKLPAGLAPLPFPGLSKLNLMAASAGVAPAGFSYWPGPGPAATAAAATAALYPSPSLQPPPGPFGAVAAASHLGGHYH
As to conditions: protein: recombinant; tags: N-terminal GST; dsDNA, one strand shown. The method, boiled down:
(§1)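 Binding signal is defined as a hexamer's read frequency for one factor over its frequency for the tag-only sample. To obtain reads, GST-fused human transcription factors were expressed in yeast, captured on glutathione beads, barcoded with DNA and pooled with that sample. Pools met 200 nmole of a 16-mer random double-stranded DNA library in Tris/NaCl/DTT/glycerol buffer for 30 min at room temperature before washing, 0.1% formaldehyde crosslinking, proximity ligation (BsaI/T4 ligase, 1 h, 37 °C), PCR and Illumina NextSeq500 sequencing.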

In test [2] the target is ETV5 (Homo sapiens, UniProt P41161 1-510). As to conditions: protein: recombinant; tags: N-terminal GST; dsDNA, one strand shown. The method, boiled down: as §1
The target in test [3] is HSF1 (Homo sapiens, UniProt Q00613 1-529). Particulars: protein: recombinant; tags: N-terminal GST; chain copies: 3; dsDNA, one strand shown. Put shortly:
as §1

Test [4] addresses T2, SPIC (Homo sapiens, UniProt Q8N5J4 1-248).
T2 sequence: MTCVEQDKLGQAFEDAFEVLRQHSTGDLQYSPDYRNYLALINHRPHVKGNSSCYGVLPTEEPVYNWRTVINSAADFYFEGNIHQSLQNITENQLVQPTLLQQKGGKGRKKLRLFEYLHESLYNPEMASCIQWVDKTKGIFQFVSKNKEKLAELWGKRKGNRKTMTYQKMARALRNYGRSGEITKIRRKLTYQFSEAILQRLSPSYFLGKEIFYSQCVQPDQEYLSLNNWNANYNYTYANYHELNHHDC
As to conditions: protein: recombinant; tags: N-terminal GST; dsDNA, one strand shown. Put shortly:
as §1

The target of test [5] is ELF4 (Homo sapiens, UniProt Q99607 1-663). As to conditions: protein: recombinant; tags: N-terminal GST; dsDNA, one strand shown. The method, boiled down: as §1
For test [6], the target named is T3, ELK4 (Homo sapiens, UniProt P28324-2 1-405).
T3 sequence: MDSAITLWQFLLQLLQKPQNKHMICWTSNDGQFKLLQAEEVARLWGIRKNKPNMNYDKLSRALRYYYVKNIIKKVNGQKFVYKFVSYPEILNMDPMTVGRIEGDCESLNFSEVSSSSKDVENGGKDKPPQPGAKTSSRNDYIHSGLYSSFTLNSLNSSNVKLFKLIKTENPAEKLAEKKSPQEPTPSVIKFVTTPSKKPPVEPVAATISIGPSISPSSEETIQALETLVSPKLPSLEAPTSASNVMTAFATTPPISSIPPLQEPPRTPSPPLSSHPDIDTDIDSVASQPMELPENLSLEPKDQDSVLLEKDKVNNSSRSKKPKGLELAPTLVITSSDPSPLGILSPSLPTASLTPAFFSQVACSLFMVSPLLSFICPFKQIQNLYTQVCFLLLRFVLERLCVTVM
As to conditions: protein: recombinant; tags: N-terminal GST; dsDNA, one strand shown. The method, boiled down: as §1

Test [7] deals with T4, ETV2 (Homo sapiens, UniProt O00321 1-342).
T4 sequence: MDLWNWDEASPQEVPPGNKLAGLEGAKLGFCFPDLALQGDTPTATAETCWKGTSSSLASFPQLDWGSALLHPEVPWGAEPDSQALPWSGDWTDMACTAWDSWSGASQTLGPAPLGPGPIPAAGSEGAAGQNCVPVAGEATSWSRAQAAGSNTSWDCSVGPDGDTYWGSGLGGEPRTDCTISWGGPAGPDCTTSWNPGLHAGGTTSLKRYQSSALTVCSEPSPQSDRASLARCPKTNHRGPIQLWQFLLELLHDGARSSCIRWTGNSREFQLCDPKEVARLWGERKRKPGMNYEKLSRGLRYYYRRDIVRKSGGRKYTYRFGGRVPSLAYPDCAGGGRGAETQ
As to conditions: protein: recombinant; tags: N-terminal GST; dsDNA, one strand shown. Put shortly: as §1

For test [8], the target named is T5, ELF3 (Homo sapiens, UniProt P78545 1-371).
T5 sequence: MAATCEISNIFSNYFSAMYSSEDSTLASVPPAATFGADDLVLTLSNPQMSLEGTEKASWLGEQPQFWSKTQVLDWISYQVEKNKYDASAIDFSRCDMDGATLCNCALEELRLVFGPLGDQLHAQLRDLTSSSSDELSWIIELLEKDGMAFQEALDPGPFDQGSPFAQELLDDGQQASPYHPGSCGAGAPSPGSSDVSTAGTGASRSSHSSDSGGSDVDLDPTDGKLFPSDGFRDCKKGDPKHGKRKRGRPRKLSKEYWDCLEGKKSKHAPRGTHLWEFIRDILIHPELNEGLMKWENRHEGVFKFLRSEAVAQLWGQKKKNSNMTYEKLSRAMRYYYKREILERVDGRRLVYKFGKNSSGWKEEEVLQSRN
Particulars: protein: recombinant; tags: N-terminal GST; dsDNA, one strand shown. Put shortly:
as §1

The target in test [9] is CRX (Homo sapiens, UniProt O43186 1-299). Particulars: protein: recombinant; tags: N-terminal GST; dsDNA, one strand shown. The method, boiled down:
as §1

The target in test [10] is ETV1 (Homo sapiens, UniProt P50549 1-477). Particulars: protein: recombinant; tags: N-terminal GST; dsDNA, one strand shown. Put shortly:
as §1

The target in test [11] is T6, ERF (Homo sapiens, UniProt P50548 1-548).
T6 sequence: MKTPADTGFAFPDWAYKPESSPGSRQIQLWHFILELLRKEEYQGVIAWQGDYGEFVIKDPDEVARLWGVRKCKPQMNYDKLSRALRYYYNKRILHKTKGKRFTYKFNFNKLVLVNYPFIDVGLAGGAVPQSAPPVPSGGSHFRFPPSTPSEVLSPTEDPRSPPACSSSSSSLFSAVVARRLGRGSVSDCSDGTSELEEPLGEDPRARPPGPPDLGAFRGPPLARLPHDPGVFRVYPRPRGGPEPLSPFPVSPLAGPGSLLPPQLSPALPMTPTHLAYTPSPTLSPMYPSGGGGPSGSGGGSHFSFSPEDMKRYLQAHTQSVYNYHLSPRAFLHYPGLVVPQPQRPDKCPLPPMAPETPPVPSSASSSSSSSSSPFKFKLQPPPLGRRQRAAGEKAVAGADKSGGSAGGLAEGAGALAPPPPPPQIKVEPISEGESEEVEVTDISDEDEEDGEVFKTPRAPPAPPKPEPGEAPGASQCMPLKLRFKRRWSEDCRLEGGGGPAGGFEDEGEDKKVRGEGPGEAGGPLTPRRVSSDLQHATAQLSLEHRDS
As to conditions: protein: recombinant; tags: N-terminal GST; dsDNA, one strand shown. The method, boiled down:
as §1

In test [12] the target is T7, ETV3L (Homo sapiens, UniProt Q6ZN32 1-361).
T7 sequence: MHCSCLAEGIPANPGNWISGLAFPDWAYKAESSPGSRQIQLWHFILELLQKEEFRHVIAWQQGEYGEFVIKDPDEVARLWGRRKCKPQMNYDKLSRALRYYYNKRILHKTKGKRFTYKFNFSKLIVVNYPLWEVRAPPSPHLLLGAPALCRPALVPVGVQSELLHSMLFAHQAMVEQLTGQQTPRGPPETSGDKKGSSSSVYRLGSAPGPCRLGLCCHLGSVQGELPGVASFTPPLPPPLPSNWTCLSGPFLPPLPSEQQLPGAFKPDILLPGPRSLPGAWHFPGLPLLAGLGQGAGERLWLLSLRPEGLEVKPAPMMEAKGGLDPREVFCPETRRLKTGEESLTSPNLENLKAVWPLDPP
Particulars: protein: recombinant; tags: N-terminal GST; dsDNA, one strand shown. Put shortly:
as §1

In test [13] the target is T8, ETS2 (Homo sapiens, UniProt P15036 1-469).
T8 sequence: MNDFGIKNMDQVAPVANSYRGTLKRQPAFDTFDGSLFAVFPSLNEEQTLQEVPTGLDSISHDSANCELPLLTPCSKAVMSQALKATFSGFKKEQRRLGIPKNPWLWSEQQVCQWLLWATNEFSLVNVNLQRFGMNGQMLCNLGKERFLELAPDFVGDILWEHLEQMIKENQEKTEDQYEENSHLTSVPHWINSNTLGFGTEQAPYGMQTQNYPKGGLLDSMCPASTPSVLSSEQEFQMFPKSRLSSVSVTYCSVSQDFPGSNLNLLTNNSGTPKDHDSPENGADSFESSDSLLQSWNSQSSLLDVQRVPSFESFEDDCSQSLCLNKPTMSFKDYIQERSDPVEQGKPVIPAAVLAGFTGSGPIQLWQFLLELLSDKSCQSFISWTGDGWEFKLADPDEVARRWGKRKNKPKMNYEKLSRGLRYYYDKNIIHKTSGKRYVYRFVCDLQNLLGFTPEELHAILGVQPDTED
Particulars: protein: recombinant; tags: N-terminal GST; dsDNA, one strand shown. The method, boiled down: as §1

For test [14], the target named is T9, SPDEF (Homo sapiens, UniProt O95238 1-335).
T9 sequence: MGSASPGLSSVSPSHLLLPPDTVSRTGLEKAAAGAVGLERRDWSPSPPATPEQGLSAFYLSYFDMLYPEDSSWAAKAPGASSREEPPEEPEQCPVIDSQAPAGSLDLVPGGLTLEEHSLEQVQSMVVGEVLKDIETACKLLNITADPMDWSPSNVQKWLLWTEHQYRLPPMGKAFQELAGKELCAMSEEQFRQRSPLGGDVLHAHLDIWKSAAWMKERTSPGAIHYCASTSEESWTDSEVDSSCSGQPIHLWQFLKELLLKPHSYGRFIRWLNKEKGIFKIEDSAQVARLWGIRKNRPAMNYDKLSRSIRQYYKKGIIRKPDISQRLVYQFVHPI
Particulars: protein: recombinant; tags: N-terminal GST; dsDNA, one strand shown. Put shortly:
as §1

For test [15], the target named is T10, ETV7 (Homo sapiens, UniProt Q9Y603 1-341).
T10 sequence: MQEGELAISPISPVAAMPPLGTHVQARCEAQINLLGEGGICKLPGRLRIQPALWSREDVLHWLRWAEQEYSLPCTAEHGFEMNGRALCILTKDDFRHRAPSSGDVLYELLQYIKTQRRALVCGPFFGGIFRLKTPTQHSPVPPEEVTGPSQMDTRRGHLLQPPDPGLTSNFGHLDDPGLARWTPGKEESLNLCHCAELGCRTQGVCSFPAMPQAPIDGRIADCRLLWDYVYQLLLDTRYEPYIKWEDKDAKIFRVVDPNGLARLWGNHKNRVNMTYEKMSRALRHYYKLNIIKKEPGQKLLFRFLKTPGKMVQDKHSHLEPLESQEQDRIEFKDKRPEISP
As to conditions: protein: recombinant; tags: N-terminal GST; dsDNA, one strand shown. Put shortly:
as §1

Test [16] addresses T11, ELF5 (Homo sapiens, UniProt Q9UKW6-2 1-255).
T11 sequence: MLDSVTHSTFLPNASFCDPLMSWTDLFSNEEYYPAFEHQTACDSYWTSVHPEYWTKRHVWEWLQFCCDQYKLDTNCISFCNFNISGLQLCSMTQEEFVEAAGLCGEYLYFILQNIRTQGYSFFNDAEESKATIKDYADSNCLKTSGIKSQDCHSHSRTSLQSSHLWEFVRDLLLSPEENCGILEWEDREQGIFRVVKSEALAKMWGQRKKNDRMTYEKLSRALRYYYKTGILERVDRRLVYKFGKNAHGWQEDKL
Particulars: protein: recombinant; tags: N-terminal GST; dsDNA, one strand shown. The method, boiled down:
as §1

The target of test [17] is T12, ETV3 (Homo sapiens, UniProt P41162-2 1-143).
T12 sequence: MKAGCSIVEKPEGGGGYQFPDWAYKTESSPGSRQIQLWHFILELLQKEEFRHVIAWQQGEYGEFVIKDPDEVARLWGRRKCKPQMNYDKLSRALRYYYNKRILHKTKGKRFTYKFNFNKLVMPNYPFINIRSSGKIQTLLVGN
Particulars: protein: recombinant; tags: N-terminal GST; dsDNA, one strand shown. The method, boiled down: as §1

The target of test [18] is ETV6 (Homo sapiens, UniProt P41212 1-452). Particulars: protein: recombinant; tags: N-terminal GST; dsDNA, one strand shown. Put shortly:
as §1

Chain of ETV5 (P41161 whole entry): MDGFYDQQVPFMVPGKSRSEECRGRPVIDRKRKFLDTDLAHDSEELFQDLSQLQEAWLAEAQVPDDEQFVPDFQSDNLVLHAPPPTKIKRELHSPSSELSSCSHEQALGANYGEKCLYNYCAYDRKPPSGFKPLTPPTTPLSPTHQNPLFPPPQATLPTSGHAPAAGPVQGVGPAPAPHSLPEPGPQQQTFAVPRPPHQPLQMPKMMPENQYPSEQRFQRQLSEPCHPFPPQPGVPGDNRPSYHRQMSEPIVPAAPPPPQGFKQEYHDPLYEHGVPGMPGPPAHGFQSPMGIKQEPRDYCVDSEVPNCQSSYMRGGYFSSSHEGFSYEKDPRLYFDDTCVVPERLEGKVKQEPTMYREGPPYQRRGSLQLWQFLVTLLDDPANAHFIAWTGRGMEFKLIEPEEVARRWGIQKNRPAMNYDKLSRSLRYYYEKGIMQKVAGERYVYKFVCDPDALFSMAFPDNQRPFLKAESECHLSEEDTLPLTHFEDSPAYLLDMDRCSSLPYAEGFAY
Chain of ETV1 (P50549 whole entry): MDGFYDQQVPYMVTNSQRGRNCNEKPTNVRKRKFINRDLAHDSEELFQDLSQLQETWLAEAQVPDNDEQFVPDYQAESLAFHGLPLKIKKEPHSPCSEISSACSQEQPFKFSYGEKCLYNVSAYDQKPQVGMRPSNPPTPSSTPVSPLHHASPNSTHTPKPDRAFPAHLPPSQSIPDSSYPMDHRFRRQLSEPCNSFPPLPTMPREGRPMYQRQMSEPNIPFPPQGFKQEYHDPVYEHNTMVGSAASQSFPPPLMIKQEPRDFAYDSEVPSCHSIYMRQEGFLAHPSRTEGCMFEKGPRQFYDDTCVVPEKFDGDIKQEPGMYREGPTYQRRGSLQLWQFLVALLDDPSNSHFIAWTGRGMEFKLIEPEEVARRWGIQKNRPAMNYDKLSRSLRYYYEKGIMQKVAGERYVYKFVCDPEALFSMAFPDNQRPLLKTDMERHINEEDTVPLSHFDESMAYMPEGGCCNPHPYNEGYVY
Chain of ETV6 (P41212 whole entry): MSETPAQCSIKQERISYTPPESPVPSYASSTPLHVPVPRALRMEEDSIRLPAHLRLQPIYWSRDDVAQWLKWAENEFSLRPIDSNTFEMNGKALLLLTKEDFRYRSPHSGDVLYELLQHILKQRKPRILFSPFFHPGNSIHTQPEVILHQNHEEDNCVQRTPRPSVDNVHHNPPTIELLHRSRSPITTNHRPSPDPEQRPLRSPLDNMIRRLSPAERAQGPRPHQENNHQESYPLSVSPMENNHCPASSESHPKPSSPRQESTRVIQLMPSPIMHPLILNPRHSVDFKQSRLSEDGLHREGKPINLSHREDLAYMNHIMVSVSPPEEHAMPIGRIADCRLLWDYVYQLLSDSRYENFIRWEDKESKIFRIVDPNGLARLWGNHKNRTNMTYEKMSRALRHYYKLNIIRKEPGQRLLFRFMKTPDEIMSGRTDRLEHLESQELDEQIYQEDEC
Chain of HSF1 (Q00613 whole entry): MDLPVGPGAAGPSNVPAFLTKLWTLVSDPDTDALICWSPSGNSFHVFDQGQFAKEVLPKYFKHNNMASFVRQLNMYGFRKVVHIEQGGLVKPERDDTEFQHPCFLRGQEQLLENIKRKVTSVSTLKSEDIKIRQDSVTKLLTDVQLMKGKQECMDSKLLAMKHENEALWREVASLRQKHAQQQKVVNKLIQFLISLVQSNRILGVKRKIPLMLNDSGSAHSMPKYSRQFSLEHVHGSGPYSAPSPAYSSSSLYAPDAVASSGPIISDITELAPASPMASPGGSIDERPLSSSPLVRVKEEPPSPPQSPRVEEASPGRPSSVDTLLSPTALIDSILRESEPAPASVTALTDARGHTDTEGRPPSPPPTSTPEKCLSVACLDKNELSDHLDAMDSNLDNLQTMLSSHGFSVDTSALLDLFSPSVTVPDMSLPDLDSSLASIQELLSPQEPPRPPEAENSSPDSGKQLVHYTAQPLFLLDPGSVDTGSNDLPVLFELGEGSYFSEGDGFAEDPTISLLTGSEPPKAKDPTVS
Chain of CRX (O43186 whole entry): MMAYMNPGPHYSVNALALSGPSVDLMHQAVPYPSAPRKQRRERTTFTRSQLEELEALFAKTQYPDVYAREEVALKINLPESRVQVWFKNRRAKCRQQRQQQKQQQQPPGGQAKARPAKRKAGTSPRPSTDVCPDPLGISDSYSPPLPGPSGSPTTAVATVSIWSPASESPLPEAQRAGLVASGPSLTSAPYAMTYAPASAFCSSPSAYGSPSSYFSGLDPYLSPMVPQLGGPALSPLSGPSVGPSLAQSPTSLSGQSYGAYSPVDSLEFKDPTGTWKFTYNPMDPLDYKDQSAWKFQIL
Chain of ELF4 (Q99607 whole entry): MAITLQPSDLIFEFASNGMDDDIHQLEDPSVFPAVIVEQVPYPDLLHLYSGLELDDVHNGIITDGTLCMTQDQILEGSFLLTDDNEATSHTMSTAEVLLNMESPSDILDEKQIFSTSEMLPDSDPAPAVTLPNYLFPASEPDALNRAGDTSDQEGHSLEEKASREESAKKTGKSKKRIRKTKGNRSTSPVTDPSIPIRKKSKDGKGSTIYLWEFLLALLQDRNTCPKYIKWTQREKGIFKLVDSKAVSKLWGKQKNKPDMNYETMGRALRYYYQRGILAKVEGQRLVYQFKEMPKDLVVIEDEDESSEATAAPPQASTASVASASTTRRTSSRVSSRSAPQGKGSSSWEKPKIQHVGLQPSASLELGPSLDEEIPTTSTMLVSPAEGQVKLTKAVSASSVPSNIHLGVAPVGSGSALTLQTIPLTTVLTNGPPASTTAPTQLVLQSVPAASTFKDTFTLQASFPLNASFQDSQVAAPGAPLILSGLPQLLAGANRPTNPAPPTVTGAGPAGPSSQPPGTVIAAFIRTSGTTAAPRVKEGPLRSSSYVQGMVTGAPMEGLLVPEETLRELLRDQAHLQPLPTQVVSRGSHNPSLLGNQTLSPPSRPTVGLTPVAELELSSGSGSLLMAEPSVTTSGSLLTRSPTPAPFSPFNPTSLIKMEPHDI

In the case of CAACTT, the binding signal in test [1] was 1.78 fold enrichment (6-mer frequency, TF over GST control); in test [2], 1.58 fold enrichment (6-mer frequency, TF over GST control); in test [3], 1.22 fold enrichment (6-mer frequency, TF over GST control); in test [4], 1.77 fold enrichment (6-mer frequency, TF over GST control); in test [5], 1.57 fold enrichment (6-mer frequency, TF over GST control); in [6], 1.65 fold enrichment (6-mer frequency, TF over GST control). Moreover, the binding signal was 1.4 fold enrichment (6-mer frequency, TF over GST control) in test [7]; 1.61 fold enrichment (6-mer frequency, TF over GST control) in test [8]; 1.25 fold enrichment (6-mer frequency, TF over GST control) in test [9]; 1.54 fold enrichment (6-mer frequency, TF over GST control) in test [10]; 1.44 fold enrichment (6-mer frequency, TF over GST control) in test [11]; 1.51 fold enrichment (6-mer frequency, TF over GST control) in test [12]. The binding signal in [13] was 1.6 fold enrichment (6-mer frequency, TF over GST control); in test [14], 1.49 fold enrichment (6-mer frequency, TF over GST control); in test [15] it was 1.37 fold enrichment (6-mer frequency, TF over GST control); in test [16], 1.61 fold enrichment (6-mer frequency, TF over GST control); in test [17] it was 1.55 fold enrichment (6-mer frequency, TF over GST control); in [18] it was 1.62 fold enrichment (6-mer frequency, TF over GST control).
